# Experimental data: PubChem BioAssay AID504834 (National Center for Advancing Translational Sciences (NCATS), 2011)
# Among all 320,000 compounds or so, about 22,000 (6.9%) were called active. A call without a number means that no potency is given here. Inconclusive results (about 27%) are left out. This is one part of a sample in which actives are shown more often than they occur. Calls follow the shape of the dose curve; as a rule, active = well fitted inhibition curve with a large enough effect; inconclusive = small, poorly fitted or top-dose-only effect, or another doubt; inactive = no such curve, though single readings can be large or run the other way.
# Assay: Primary qHTS for delayed death inhibitors of the malarial parasite plastid, 96 hour incubation
# Details: P. falciparum luciferase reporter growth; series mostly up to 28.7 µM
# Source text: The goal of this screen is to discover new antimalarial compounds that act by inhibiting the development of the apicoplast in the malarial parasite Plasmodium falciparum. The biochemical processes that make this organelle essential for erythrocytic stage parasites are not well understood. However, antibiotics such as azithromycin and tetracycline, which target the apicoplast translational machinery, have a potent antimalarial effect.
# We have developed a cell-based assay that measures parasite growth based on the expression of an integrated copy of a firefly luciferase reporter. To detect small molecules that cause this "delayed death" phenotype, erythrocytes infected with the luciferase-expressing parasites were incubated with compounds for either one or two generations, corresponding to 48 and 96 hours, respectively. Compounds that inhibit parasite growth in the second generation, but not the first, should be enriched in antimalarials that target the apicoplast. Growth inhibition is detected by a decrease in luciferase activity.
# Assay Provider: David Fidock and Eric Ekland, Columbia University
# Keywords: NIH Roadmap, MLPCN, MLI, MLSMR, qHTS, NCGC, qHTS, malaria, luciferase, viability
# Four microliters of infected erythrocytes (2% hematocrit, 0.05% parasitemia final concentration) in culture medium were dispensed and the plates incubated for 96 hours at 37 C in 5% CO2. Two microliters of luciferase detection reagent was added and luminescence was detected by a ViewLux (PerkinElmer) reader.
# Potency is read from the fitted curve at half-maximal effect.
row,Structure (SMILES),Potency
1,NC(=O)c1c(NC(=O)c2ccccc2)sc2c1CCCC2,inactive
2,COc1ccccc1CNS(=O)(=O)c1c(C)[nH]c(C)c1C(=O)N1CCCCC1,inactive
3,C=CCn1c(SCC(=O)NC23CC4CC(CC(C4)C2)C3)nc(O)cc1=O,inactive
4,Cc1c(C(=O)Nc2ccccn2)oc2ccc(Br)cc12,inactive
5,CCN1CCN(C(c2cccnc2)c2cc(Cl)c3cccnc3c2O)CC1 (stereo not drawn),10.4 µM (active)
6,CC1(C)O[C@@H]2[C@H](O1)[C@@H](COS(=O)(=O)O)O[C@H]2n1ccc(=O)[nH]c1=O,inactive
7,Cc1noc(C)c1C(=O)NCCc1ccc(S(N)(=O)=O)cc1,inactive
8,Cc1ccc(C(=O)OCC(=O)NC(=O)Cc2ccccc2)c(O)c1,inactive
9,CCCCN(CCCC)CCNC(=O)CN1C(=O)COc2ccc(S(=O)(=O)N3CCOCC3)cc21,inactive
10,Cc1ccc2[nH]c(=O)c(CN(CC3COCCO3)C(=O)Nc3ccccc3C)cc2c1 (stereo not drawn),0.465 µM (active)
11,CCN1C(=O)/C(=c2\s/c(=C3\Sc4ccccc4N3C)c(=O)n2C)N(C)C1=S,inactive
12,COc1ccc(S(=O)(=O)N(CC(=O)N/N=C/c2ccc(C(=O)O)cc2)Cc2ccccc2)cc1OC,inactive
13,C=C(C)Cn1c(N2CCN(CC)CC2)nc2c1c(=O)[nH]c(=O)n2C,2.33 µM (active)
14,Cc1c(S(=O)(=O)NC(C)c2ccccc2)c(=O)n(C)c(=O)n1C (stereo not drawn),inactive
15,CC1(C)Oc2ccc3ccc(=O)oc3c2/C(=N/O)C1=O,inactive
16,CC(=O)Nc1cccc(C(=O)OCC(=O)NCc2cc(C)c(O)c(C)c2)c1,inactive
17,CCOc1ccc(S(=O)(=O)NCc2ccc3c(c2)OCO3)cc1C,inactive
18,CN(C(=O)c1cccc(OC2CCN(S(=O)(=O)N(C)C)CC2)c1)C1CCOC1 (stereo not drawn),inactive
19,COc1ccc(CSc2nnnn2-c2ccc(C(=O)O)cc2)cc1,inactive
20,CCOC(=O)c1sc(NC(=O)COc2ncnc3ccccc23)c(C(=O)OCC)c1C,inactive
21,Cc1ccc(S(=O)(=O)N(CCCN(C)C)Cc2ccc3c(c2)OCO3)cc1,inactive
22,CCOc1ccc(-c2nc(C)sc2CC(=O)O)cc1,inactive

row,Structure (SMILES),Potency
1,O=C(CSc1ccc(-c2ccco2)nn1)NCc1ccc2c(c1)OCO2,inactive
2,CCC(=O)c1ccc(OCC(=O)OCC(=O)NC2CCCCCC2)cc1,inactive
3,COc1cccc(N(CC(=O)NC2CCCCCC2)S(=O)(=O)c2ccccc2)c1,13.1 µM (active)
4,O=P(O)(CN1CCCCCC1)C1Cc2ccccc2C1,inactive
5,CCn1cnc2scc(-c3ccc(C)c(C)c3)c2c1=O,inactive
6,Cc1occc(=O)c1OCc1c(Cl)cccc1Cl,inactive
7,Cc1ccc(-n2c(SCC(=O)NCCC3=CCCCC3)nc3n[nH]c(C)c3c2=N)cc1Cl,inactive
8,O=C(Nc1ccc(-c2csc(Nc3cccc(C(F)(F)F)c3)n2)cc1)c1cccc(C(F)(F)F)c1,8.28 µM (active)
9,COc1cc(Cl)c(C)cc1NC(=O)CSc1nnc(-c2ccco2)n1CC(C)C,10.4 µM (active)
10,COc1cc(SC)ccc1C(=O)NCCOc1ccccc1Cl,0.738 µM (active)
11,CCNS(=O)(=O)c1ccc(CCC(=O)N2CCN(c3ccc(OC)cc3)CC2)cc1,inactive
12,O=C(CCc1nnc(Cc2ccc3c(c2)OCO3)o1)NCCc1ccccc1Cl,inactive
13,CC(=O)N1CCN(CC(C)(C)NS(=O)(=O)c2ccc(C)cc2)CC1,inactive
14,CC(C)(C)C1CCc2c(sc3nc(SCC(N)=O)nc(N)c23)C1 (stereo not drawn),9.28 µM (active)
15,Cc1ccc(S(=O)(=O)N2CCN(C(=O)c3cccs3)CC2)cc1,inactive
16,Oc1ccccc1CN1CCN(C(c2ccccc2)c2ccccc2)CC1,0.828 µM (active)
17,CCN(CC)C(=O)CC1(c2ccccc2OC)CCOC(C(C)C)C1 (stereo not drawn),11.7 µM (active)
18,Cc1ccc(S(=O)(=O)n2cccc2CO)cc1,inactive
19,Cc1cc(C)nc(N2CCC(C(=O)Nc3ccc4c(c3)OCCO4)CC2)n1,9.28 µM (active)
20,COc1ccc(OC)c(S(=O)(=O)N2CCCC(C(=O)NCCc3ccccc3)C2)c1 (stereo not drawn),inactive
21,CCN(CC)CCCN=C(N)N,inactive
22,Cc1ccc(-c2nc(-c3cccnc3)sc2CC(=O)Nc2ccc(C)c(Cl)c2)cc1,11.7 µM (active)

row,Structure (SMILES),Potency
1,Cc1cc(C)c2nc(N(CCN(C)C)C(=O)/C=C/c3cccs3)sc2c1,6.57 µM (active)
2,COc1ccccc1NC(=O)CCC(=O)OC(C)C(=O)c1ccccc1 (stereo not drawn),inactive
3,COc1cccc(NC(=O)C(Sc2nc3ccccc3c(=O)n2CC(C)C)c2ccccc2)c1 (stereo not drawn),2.62 µM (active)
4,O=C(O)c1ccccc1C(=O)Nc1nc(-c2ccccc2)cs1,inactive
5,COc1ccc(C(C)NC(=S)NC2CCCCC2)cc1OC (stereo not drawn),10.4 µM (active)
6,C#CCOCCOCCOCCNc1nc(N2CCN(C(=O)CCCCCCCCCCNC(=O)[C@H]([C@@H](C)CC)n3cc(CCCCN=C(N)N)nn3)CC2)nc(N2CCN(C(=O)CCCCCCCCCCNC(=O)[C@H](CO)n3cc(CCCSC)nn3)CC2)n1,0.37 µM (active)
7,Cc1ccc(C)c(S(=O)(=O)N2CCN(CC(=O)Nc3ccc([N+](=O)[O-])cc3)CC2)c1,10.4 µM (active)
8,Cc1ccc(NC(=O)CN2CCc3ccccc3C2)cc1,inactive
9,Cc1cc(C)c(S(=O)(=O)N(C)CC(=O)NCC2CCCO2)c(C)c1 (stereo not drawn),inactive
10,COc1ccc(C(=O)COC(=O)CNC(=O)c2cccs2)cc1Br,inactive
11,Cc1ccc(C(=O)C(C)OC(=O)Cc2n[nH]c(=O)c3ccccc23)cc1C (stereo not drawn),inactive
12,O=C(NC1CC1)C(Cc1ccccc1)NS(=O)(=O)c1ccccc1F (stereo not drawn),inactive
13,CCOc1ccccc1CN1CCN(C2CCC2)CC1CCO (stereo not drawn),inactive
14,Cc1cccn2c(CNCC(C)Oc3cccnc3)c(C(=O)N3CCOCC3)nc12 (stereo not drawn),inactive
15,O=C(COC(=O)c1cccs1)NCc1cccs1,inactive
16,N#CCCN1CCN(S(=O)(=O)c2ccc(S(=O)(=O)N3CCCC3)cc2)CC1,inactive
17,O=S(=O)(NCCc1ccc(Cl)cc1)c1cccs1,inactive
18,CCc1ccc[n+](-c2nc([O-])sc2C=O)c1,inactive
19,O=C(NCc1ccco1)c1cnn2c(C(F)(F)F)cc(-c3ccco3)nc12,1.65 µM (active)
20,CC1C(=O)N(Cc2ccccc2)c2ccccc2N1C(=O)c1ccccc1 (stereo not drawn),inactive
21,CCOC(=O)c1ccccc1CN1C(=O)c2ccccc2S1(=O)=O,inactive
22,COc1cc(C2/C(=C(\O)c3ccc4c(c3)CC(C)O4)C(=O)C(=O)N2c2nnc(C)s2)cc(OC)c1OC (stereo not drawn),inactive

row,Structure (SMILES),Potency
1,COc1ccc(-c2nn3c(-c4ccccc4)nnc3s2)cc1OC,inactive
2,COc1ccccc1CNC(=O)CSc1nc(=O)n(Cc2ccncc2)c2c1CCC2,14.7 µM (active)
3,Cc1cc(F)ccc1N1CCC(N2CCN(C)C(CCO)C2)CC1 (stereo not drawn),inactive
4,Nc1nnnn1/N=C/c1cc([N+](=O)[O-])ccc1O,inactive
5,O=C(NCc1cccnc1)Nc1cccc(NC(=O)NCc2cccnc2)c1F,inactive
6,COC(=O)[C@@H]1CCCN1C(=O)c1cc(COc2cccc3cccnc23)on1,inactive
7,OCCN1CCN(c2nnc(-c3ccccc3)c3ccccc23)CC1,inactive
8,CC1Cc2nc(SCC(=O)Nc3ccccc3F)n(C)c(=O)c2S1 (stereo not drawn),inactive
9,COc1ccccc1C(=O)COC(=O)CSCC(=O)Nc1cc(C)on1,inactive
10,CSc1ccc(S(=O)(=O)N2CCC(C(=O)NCc3ccncc3)CC2)cc1,7.38 µM (active)
11,CCN(CC(=O)NCc1ccc(Cl)cc1)C(=O)CSc1ccccc1,inactive
12,COC(=O)C(C)n1cnc2c(nnn2-c2cccc(Cl)c2)c1=O (stereo not drawn),inactive
13,Cc1nonc1C(=O)N/N=C/c1ccc(O)cc1,0.262 µM (active)
14,O=C(NCCCN1CCOCC1)c1ccccc1NS(=O)(=O)c1ccc(Br)cc1,inactive
15,COc1ccc(NC(=O)CN(C)C(=O)c2n[nH]c3ccccc23)cc1,inactive
16,O=C(NCCc1c[nH]c2ccccc12)c1cccc(Br)c1,inactive
17,Cc1ccc(-c2nnc(CN3CCN(C)CC3)o2)cc1,inactive
18,CCn1c(SCC(=O)N/N=C/c2ccccc2OCC(=O)O)nnc1-c1ccc(C(C)(C)C)cc1,inactive
19,COc1ccc(C(=O)OCC(=O)Nc2cccc(C(C)=O)c2)cc1OC,inactive
20,CC(C)Nc1nnc(SC(C)C(=O)N(C)C2CCCCC2)s1 (stereo not drawn),inactive
21,CC(=O)Nc1ccc(-c2csc(NC=C3C(=O)OC(C)(C)OC3=O)n2)cc1,inactive
22,COc1ccccc1CCNC(=O)C1CCN(C(=O)/C=C/c2ccccc2)CC1,inactive

row,Structure (SMILES),Potency
1,CN(CC(=O)NCc1ccc2c(c1)OCO2)CC(=O)Nc1ccc(F)c(F)c1F,inactive
2,COc1ccc2c(C)c(CCC(=O)NC3CC3)c(=O)oc2c1C,4.15 µM (active)
3,COCCn1c(SCC(=O)Nc2cc(OC)ccc2OC)nc2c(c1=O)SC(C)C2 (stereo not drawn),inactive
4,CC(=O)Nc1ccc(S(=O)(=O)Nc2ccc(N3CCOCC3)c(F)c2)cc1,inactive
5,CCOC(=O)c1ccccc1NS(=O)(=O)c1ccc(OC)cc1,inactive
6,Cc1ccn(CCC(=O)N2c3ccccc3CC2C)n1 (stereo not drawn),inactive
7,CCCCC(CCC(=O)Nc1ccc(C(=O)OCC)cc1)C(=O)O (stereo not drawn),inactive
8,O=C1c2oc3ccc(Br)cc3c(=O)c2C(c2cccc(F)c2)N1CCO (stereo not drawn),inactive
9,CCCCOC(=O)CCCc1ccc([N+](=O)[O-])cc1[N+](=O)[O-],inactive
10,COc1ccc(SCCN2CCN(CC(C)C)CCC2=O)cc1,inactive
11,CC(C)(C)c1ccccc1NC(=O)CN1C(=O)NC2(CCCC2)C1=O,inactive
12,O=C(N/N=C/c1cccnc1)c1ccc(NC(=O)c2ccc(F)cc2)cc1,inactive
13,CCOC(=O)N1CCN(C(=O)c2ccccc2N(Cc2ccccc2)S(=O)(=O)c2ccc(OC)cc2)CC1,inactive
14,Cc1ccc(C(=O)NNC(=O)c2ccc3c(c2)OCCO3)cc1,inactive
15,CN(C)CC(O)COc1ccc(C(C)(C)c2ccc(OCC(O)CN(C)C)cc2)cc1 (stereo not drawn),inactive
16,OC(COc1cccc(OCC(O)CN2CCCC2)c1)CN1CCCC1 (stereo not drawn),inactive
17,Cn1c(SCC(=O)N2CCCCC2)nc2c(c1=O)SCC2,inactive
18,CCCC(=O)Nc1nnc(-c2ccccc2)o1,inactive
19,CCN(CC(=O)Nc1ccc(S(=O)(=O)N2CCCC2)cc1)CC(=O)Nc1cccc(OC)c1,inactive
20,Cc1ccc(OCC(=O)Nc2ccccc2C(=O)NC2CC2)cc1C,inactive
